Data from PubChem BioAssay.
Potency and affinity values are given separately. Activity calls are given as the source filed them. No cut-off is given here; in the data, nearly all actives have IC50 up to about 0.98 µM.

biological target: Calcium-dependent protein kinase 1 (Plasmodium falciparum (isolate 3D7)) (UniProt P62344); assay: PfCDPK1 kinase inhibitors, biochemical, TCAMS library (AID 1159585); conditions: recombinant PfCDPK1, Kinase-Glo ATP depletion luminescence;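 note: inhibitors leave more ATP so luminescence rises with inhibition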
Sequence (P62344 whole entry, looked up): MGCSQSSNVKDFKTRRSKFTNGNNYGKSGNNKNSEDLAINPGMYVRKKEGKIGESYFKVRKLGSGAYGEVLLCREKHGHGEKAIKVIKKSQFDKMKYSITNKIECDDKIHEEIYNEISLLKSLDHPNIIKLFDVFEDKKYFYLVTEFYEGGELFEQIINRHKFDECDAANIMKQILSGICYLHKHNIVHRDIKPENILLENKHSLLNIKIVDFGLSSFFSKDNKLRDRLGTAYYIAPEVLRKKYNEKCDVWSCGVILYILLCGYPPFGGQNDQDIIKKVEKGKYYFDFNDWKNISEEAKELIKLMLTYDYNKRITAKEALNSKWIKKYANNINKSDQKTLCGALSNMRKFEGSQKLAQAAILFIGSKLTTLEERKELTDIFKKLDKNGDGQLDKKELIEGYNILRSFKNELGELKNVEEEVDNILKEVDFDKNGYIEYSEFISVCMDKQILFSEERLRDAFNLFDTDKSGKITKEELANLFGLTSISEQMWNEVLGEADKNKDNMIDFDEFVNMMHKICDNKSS

outcome, inactive:
O=C(N[C@H]1CCN(Cc2ccc(OCCN3CCNCC3)c(Br)c2)C1)c1ccc(Cl)c(Cl)c1
CCOc1cc(C(=O)NC2CCN(Cc3ccccc3)CC2)ccc1-c1nc2ccc(Cl)cc2[nH]1
O=C(Nc1cccc(-c2ccc(-c3nc4ccccc4[nH]3)cc2)c1)c1cnn2cccnc12
Cc1cccc2[nH]c(-c3ccc(-c4ccc(NC(=O)Nc5cccc(C#N)c5)cc4)cc3)nc12
CCN1CCN(CCCCNc2c3ccccc3nc3ccccc23)CC1
CCc1c(C)nc(-n2nc(C)cc2NC(=O)CC(c2ccccc2)c2ccccc2)[nH]c1=O
Cc1cc(CN2C(=O)C(c3ccccc3)(c3ccccc3)N=C2N)c(C(F)(F)F)o1
CC(=O)Nc1ccc(CN2CCC(NC(=O)c3ccc(-c4cccc(Cl)c4)s3)CC2)cc1
COc1ccc2nccc(NN=Cc3ccccc3[N+](=O)[O-])c2c1
Cc1cc(C(=O)OCC(N)=O)c(C)n1-c1ccc(F)cc1
COc1ccc(Nc2nc(NN=Cc3ccc(-c4ccc([N+](=O)[O-])cc4)o3)nc(Nc3ccccc3)n2)cc1
COc1ccc2nccc([C@@H](O)CN3CCC(NC(=O)c4ccc(Cl)c(Cl)c4)CC3)c2c1
Cc1cccc2[nH]c(-c3ccc(-c4ccc(CN5CCN(CC6CCCN(C)C6)CC5)cc4)cc3)nc12 (stereo not given)
CCOc1ccc(OCCCON2C(N)=NC(N)=NC2(C)C)cc1
Cc1cccc(-n2nc(C)c3c2NC(=O)CC3C(=O)c2ccc(Cl)s2)c1 (stereo not given)
